Experimental data reported in PubChem BioAssay (EPA / NIEHS).
Activity calls are given as the source filed them. How the source made its calls: active means hit-call score of the fitted dose curve at least 0.9, where 1 is the maximum; inactive means score below 0.9.

Experiments:
[1] = ATG_GRE_CIS: Attagene CIS-FACTORIAL HepG2 Assay for human Glucocorticoid Response Elements (GRE) (AID 2282947); conditions: HepG2 GRE cis-reporter, Attagene multiplex mRNA; actives raise or lower the signal
How it was run: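 Fluorescence intensity of reporter-specific cDNA fragments, separated by capillary electrophoresis, provides the signal. Constructs carry cis-regulating promoters in transiently transfected HepG2 liver cells; 24 h incubation; fitting is bidirectional against DMSO.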

[2] = ATG_ISRE_CIS: Attagene CIS-FACTORIAL HepG2 Assay for human Interferon Regulatory Factor 1 (IRF1) binding to an Interferon-Stimulated Response Element (ISRE) (AID 2282948); conditions: HepG2 ISRE cis-reporter (Attagene), mRNA transcription readout; actives raise or lower the signal
How it was run: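 Read-out: fluorescent RT-PCR products resolved by capillary electrophoresis, reporting endogenous transcription factor activity via ISRE-driven reporter mRNA in transfected HepG2 cells dosed for 24 h; gain or loss fitted relative to DMSO.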

[3] = ATG_M_32_CIS: Attagene CIS-FACTORIAL HepG2 Assay for M32 Transcription Factor (Internal Marker) (AID 2282949); conditions: HepG2 Attagene cis-factorial M32 reporter, mRNA; actives raise or lower the signal;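 further: background control marker of the multiplexed CIS panel rather than a real target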
How it was run: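 HepG2 human liver cells transiently transfected with cis-promoter-driven multiple reporter transcription units, dosed 24 h. Reporter mRNA quantified by RT-PCR, FAM-labelled primer extension, HpaI digest and capillary electrophoresis; bidirectional fit versus DMSO baseline.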

[4] = ATG_M_06_CIS: Attagene CIS-FACTORIAL HepG2 Assay for M06 Transcription Factor (Internal Marker) (AID 2282950); conditions: HepG2 Attagene CIS-FACTORIAL M06 internal marker reporter; actives raise or lower the signal
How it was run: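 Serves as a background control readout. Transfected HepG2 exposed to compounds for 24 h, then reporter transcripts quantified by fluorescent RT-PCR and capillary electrophoresis. Both directions fitted against DMSO baseline.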

[5] = target: Hypoxia-inducible factor 1-alpha (Homo sapiens) (UniProt Q16665); assay: ATG_HIF1a_CIS: Attagene CIS-FACTORIAL HepG2 Assay for human Hypoxia Inducible Factor 1 (HIF1A) (AID 2282951); conditions: HepG2 Attagene cis-factorial HIF1a reporter transcription; actives raise or lower the signal
Chain of Hypoxia-inducible factor 1-alpha (Homo sapiens) (Q16665 whole entry, looked up): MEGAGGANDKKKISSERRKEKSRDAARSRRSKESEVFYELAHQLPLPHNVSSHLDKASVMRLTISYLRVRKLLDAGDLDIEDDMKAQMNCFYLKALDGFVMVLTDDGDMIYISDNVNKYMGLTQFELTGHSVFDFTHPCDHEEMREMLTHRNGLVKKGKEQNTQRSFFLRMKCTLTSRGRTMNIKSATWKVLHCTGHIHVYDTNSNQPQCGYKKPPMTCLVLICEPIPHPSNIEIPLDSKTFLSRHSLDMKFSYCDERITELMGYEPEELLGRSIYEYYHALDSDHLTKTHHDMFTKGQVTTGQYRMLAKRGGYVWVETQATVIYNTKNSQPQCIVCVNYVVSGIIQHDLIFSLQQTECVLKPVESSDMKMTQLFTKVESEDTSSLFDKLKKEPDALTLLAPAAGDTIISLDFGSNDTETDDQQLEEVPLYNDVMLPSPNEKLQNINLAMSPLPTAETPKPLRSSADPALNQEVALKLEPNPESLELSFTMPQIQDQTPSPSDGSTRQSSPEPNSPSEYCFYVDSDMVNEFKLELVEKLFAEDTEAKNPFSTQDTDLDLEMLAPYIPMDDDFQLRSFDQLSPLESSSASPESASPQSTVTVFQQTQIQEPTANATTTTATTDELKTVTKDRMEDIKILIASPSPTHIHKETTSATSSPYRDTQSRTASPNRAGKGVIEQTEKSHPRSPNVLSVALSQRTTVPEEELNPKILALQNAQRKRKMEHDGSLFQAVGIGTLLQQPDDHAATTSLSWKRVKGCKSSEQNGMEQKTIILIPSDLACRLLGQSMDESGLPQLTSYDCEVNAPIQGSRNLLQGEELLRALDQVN
How it was run: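 Dosed 24 h, transfected HepG2 cells yielded total RNA whose reporter transcripts were RT-PCR-amplified and sized by capillary electrophoresis using fluorescent labelling; DMSO defined baseline, with gain and loss of signal both fitted.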

[6] = target: Hepatocyte nuclear factor 6 (Homo sapiens) (UniProt Q9UBC0); assay: ATG_HNF6_CIS: Attagene CIS-FACTORIAL HepG2 Assay for human Hepatocyte Nuclear Factor 6 (HNF6) (AID 2282952); conditions: HepG2 Attagene cis-factorial HNF6 reporter transcription; actives raise or lower the signal
Chain of Hepatocyte nuclear factor 6 (Homo sapiens) (Q9UBC0 whole entry, looked up): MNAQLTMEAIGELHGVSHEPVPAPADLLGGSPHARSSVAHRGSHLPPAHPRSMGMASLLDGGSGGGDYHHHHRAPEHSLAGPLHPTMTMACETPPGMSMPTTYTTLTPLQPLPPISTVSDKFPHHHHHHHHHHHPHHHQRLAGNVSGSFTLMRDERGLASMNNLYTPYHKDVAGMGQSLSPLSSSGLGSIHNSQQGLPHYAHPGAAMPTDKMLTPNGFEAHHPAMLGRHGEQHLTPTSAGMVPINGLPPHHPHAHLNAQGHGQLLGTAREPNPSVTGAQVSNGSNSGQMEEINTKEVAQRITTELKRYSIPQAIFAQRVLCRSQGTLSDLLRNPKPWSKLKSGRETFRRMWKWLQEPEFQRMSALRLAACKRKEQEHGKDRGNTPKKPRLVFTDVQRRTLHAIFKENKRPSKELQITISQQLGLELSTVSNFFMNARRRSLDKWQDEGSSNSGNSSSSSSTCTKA
How it was run: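 Activity values derive from bidirectional fitting against DMSO of reporter mRNA levels, measured by capillary electrophoresis of labelled RT-PCR products from HepG2 cells exposed 24 h.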

[7] = target: Heat shock factor protein 1 (Homo sapiens) (UniProt Q00613); assay: ATG_HSE_CIS: Attagene CIS-FACTORIAL HepG2 Assay for human Heat Shock Transcription Factor 1 (HSE) (AID 2282953); conditions: HepG2 HSE cis-reporter, Attagene RNA transcription; actives raise or lower the signal
Chain of Heat shock factor protein 1 (Homo sapiens) (Q00613 whole entry, looked up): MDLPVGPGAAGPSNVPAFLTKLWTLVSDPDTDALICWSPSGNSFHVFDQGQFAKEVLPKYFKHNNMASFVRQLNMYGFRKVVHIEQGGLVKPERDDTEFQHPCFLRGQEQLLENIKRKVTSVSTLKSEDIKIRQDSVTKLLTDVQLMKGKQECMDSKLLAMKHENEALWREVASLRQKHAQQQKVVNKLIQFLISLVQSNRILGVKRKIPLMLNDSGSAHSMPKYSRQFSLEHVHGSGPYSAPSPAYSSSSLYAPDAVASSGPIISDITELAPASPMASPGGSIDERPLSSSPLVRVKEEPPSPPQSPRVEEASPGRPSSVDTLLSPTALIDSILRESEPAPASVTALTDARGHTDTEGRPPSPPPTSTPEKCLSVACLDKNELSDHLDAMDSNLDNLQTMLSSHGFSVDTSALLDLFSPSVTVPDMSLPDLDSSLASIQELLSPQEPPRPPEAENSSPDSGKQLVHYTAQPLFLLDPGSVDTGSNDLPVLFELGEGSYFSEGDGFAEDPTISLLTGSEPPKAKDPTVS
How it was run: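 Endogenous transcription factor activity in transiently transfected HepG2, read as reporter mRNA by RT-PCR with fluorescent capillary electrophoresis after 24 h. Gain or loss of signal fitted versus DMSO baseline.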

[8] = ATG_MRE_CIS: Attagene CIS-FACTORIAL HepG2 Assay for human Metal Responsive Element (MRE) (AID 2282954); conditions: HepG2 MRE cis-reporter transcription, Attagene multiplex; actives raise or lower the signal
How it was run: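 Measured here is mRNA induction from an MRE cis-element reporter in HepG2 after 24 h, quantified by fluorescence of labelled RT-PCR products on capillary electrophoresis; gain- and loss-of-signal fits use DMSO as baseline.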

[9] = target: Paired box protein Pax-6 (Homo sapiens) (UniProt P26367); assay: ATG_Pax6_CIS: Attagene CIS-FACTORIAL HepG2 Assay for human Paired Box 6 (PAX6) (AID 2282956); conditions: HepG2 CIS-FACTORIAL PAX6 reporter transcription, RNA readout; actives raise or lower the signal
Chain of Paired box protein Pax-6 (Homo sapiens) (P26367 whole entry, looked up): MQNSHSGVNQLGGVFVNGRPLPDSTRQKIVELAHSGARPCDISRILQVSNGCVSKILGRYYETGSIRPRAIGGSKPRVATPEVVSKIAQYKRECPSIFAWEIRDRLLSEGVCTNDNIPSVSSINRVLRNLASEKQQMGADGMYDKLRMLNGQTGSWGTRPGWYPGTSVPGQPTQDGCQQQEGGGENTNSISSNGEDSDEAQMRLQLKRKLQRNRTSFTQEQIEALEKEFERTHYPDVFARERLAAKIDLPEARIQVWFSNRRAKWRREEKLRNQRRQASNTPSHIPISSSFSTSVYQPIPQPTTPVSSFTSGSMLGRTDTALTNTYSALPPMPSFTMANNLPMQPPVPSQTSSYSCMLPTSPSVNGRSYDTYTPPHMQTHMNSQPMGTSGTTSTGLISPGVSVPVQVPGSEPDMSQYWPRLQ
How it was run: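 Readout: reporter transcript fluorescence after RT-PCR and capillary electrophoresis. Cells: HepG2, transiently transfected with cis-regulated MRTUs. Exposure 24 h. Gain or loss of signal fitted bidirectionally relative to DMSO.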

[10] = ATG_PXRE_CIS: Attagene CIS-FACTORIAL HepG2 Assay for human Pregnane X Receptor Element (PXRE) (AID 2282957); conditions: HepG2 Attagene CIS-FACTORIAL PXRE reporter, mRNA; actives raise or lower the signal
How it was run: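 Fluorescent capillary electrophoresis of amplified reporter cDNA gave the signal, collected 24 h after dosing HepG2 cells that held transfected cis-element reporter constructs.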

[11] = ATG_RORE_CIS: Attagene CIS-FACTORIAL HepG2 Assay for human RAR-related Orphan Receptor Element (RORE) (AID 2282959); conditions: HepG2 Attagene cis-factorial RORE reporter, mRNA; actives raise or lower the signal
How it was run: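 Transiently transfected HepG2 reporter cells were treated 24 h. Reporter transcripts were detected by RT-PCR and capillary electrophoresis, with bidirectional fitting against DMSO.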

[12] = ATG_Sox_CIS: Attagene CIS-FACTORIAL HepG2 Assay for human SRY-box transcription factor (SOX) (AID 2282960); conditions: HepG2 Attagene cis-factorial SOX reporter, mRNA; actives raise or lower the signal
How it was run: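 Gain- or loss-of-signal endpoint, fitted bidirectionally with DMSO as negative control. Based on reporter mRNA from transfected HepG2 cells harvested 24 h post-treatment and quantified via RT-PCR and capillary electrophoresis.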

[13] = target: Transcription factor Sp1 (Homo sapiens) (UniProt P08047); assay: ATG_Sp1_CIS: Attagene CIS-FACTORIAL HepG2 Assay for human Specificity Protein 1 (Sp1) (AID 2282961); conditions: HepG2 Sp1 cis-reporter transcription, actives raise or lower the signal
Chain of Transcription factor Sp1 (Homo sapiens) (P08047 whole entry, looked up, the tested form may be a part): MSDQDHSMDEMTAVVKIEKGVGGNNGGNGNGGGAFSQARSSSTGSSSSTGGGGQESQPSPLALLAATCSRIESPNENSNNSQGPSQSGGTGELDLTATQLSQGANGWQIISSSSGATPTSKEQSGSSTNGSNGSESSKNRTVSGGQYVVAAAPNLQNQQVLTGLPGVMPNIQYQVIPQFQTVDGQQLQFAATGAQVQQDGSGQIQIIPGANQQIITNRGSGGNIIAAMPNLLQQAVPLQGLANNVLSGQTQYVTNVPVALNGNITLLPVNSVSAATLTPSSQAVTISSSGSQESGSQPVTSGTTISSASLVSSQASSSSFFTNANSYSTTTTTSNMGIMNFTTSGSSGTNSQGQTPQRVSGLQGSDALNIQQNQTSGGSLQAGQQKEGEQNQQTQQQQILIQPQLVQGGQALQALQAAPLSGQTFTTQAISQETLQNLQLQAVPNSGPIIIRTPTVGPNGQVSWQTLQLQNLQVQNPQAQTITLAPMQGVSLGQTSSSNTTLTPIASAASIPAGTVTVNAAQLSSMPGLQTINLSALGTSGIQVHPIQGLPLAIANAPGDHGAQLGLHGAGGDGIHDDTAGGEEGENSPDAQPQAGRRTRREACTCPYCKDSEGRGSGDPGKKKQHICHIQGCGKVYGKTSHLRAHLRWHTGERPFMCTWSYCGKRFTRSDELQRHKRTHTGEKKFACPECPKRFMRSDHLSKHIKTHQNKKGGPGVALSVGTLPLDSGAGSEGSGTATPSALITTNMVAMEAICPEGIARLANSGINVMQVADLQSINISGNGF
How it was run: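 Endpoint reflects endogenous Sp1 transcriptional activity, not an exogenous fusion protein: HepG2 cells with transfected cis-regulated reporters, 24 h dosing, RT-PCR/capillary electrophoresis mRNA read-out, DMSO-normalised bidirectional fit.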

[14] = ATG_SREBP_CIS: Attagene CIS-FACTORIAL HepG2 Assay for human Sterol Regulatory Element Binding (SREBP) (AID 2282962); conditions: HepG2 Attagene cis-factorial SREBP reporter, mRNA; actives raise or lower the signal
How it was run: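 Readout: fluorescent reporter-transcript peaks resolved by capillary electrophoresis after RT-PCR. Cells were human HepG2 carrying transfected cis-promoter reporter constructs, dosed for 24 h. Gain or loss of signal was fitted against DMSO controls.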

[15] = target: Signal transducer and activator of transcription 3 (Homo sapiens) (UniProt P40763); assay: ATG_STAT3_CIS: Attagene CIS-FACTORIAL HepG2 Assay for human Signal Transducer and Activator of Transcription 3 (STAT3) (AID 2282963); conditions: HepG2, Attagene cis-factorial STAT3 reporter transcription; actives raise or lower the signal
Chain of Signal transducer and activator of transcription 3 (Homo sapiens) (P40763 whole entry, looked up, the tested form may be a part): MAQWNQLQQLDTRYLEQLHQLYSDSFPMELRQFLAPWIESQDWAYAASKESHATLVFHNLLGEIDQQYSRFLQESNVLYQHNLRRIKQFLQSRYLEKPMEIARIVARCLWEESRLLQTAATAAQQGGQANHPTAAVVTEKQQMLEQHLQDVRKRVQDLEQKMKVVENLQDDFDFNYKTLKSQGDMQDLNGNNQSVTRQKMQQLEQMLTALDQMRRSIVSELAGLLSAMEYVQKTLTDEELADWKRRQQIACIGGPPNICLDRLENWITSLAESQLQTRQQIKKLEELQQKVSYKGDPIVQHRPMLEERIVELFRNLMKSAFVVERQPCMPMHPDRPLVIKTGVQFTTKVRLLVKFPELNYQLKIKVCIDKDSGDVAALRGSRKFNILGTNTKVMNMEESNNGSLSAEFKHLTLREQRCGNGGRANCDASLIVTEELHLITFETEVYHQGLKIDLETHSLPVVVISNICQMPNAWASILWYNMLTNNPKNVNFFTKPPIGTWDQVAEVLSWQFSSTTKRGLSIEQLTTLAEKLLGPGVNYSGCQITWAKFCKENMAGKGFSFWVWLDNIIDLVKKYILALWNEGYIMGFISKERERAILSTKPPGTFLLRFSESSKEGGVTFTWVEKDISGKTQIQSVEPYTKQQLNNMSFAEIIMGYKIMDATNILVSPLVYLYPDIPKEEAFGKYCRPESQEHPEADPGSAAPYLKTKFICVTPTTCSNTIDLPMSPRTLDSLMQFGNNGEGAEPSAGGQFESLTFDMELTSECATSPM
How it was run: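 Fluorescence intensity of 6-FAM-labelled reporter fragments, separated by capillary electrophoresis after RT-PCR, gave the signal. Cells were HepG2 transfected with cis-element reporter units and treated 24 h; fitting was bidirectional relative to DMSO.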

[16] = ATG_TA_CIS: Attagene CIS-FACTORIAL HepG2 Assay for human TA Basal Promoter (AID 2282964); conditions: HepG2 Attagene CIS-factorial TA basal promoter reporter; actives raise or lower the signal
How it was run: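 Background-control readout: TA basal promoter reporter mRNA, fitted in both directions relative to DMSO. Measured by RT-PCR and capillary electrophoresis 24 hours after treating HepG2 human liver cells transiently carrying multiplexed cis-regulated reporter constructs.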

[17] = ATG_TCF_b_cat_CIS: Attagene CIS-FACTORIAL HepG2 Assay for human T-Cell-Factor with beta-catenin (TCF/b-cat) (AID 2282965); conditions: HepG2 TCF/beta-catenin cis-reporter transcription, actives raise or lower the signal
How it was run: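 HepG2 cells transiently transfected with cis-promoter-driven multiplexed reporter units; reporter mRNA measured 24 h after dosing by RT-PCR, FAM labelling, HpaI digestion and capillary electrophoresis. Bidirectional fitting relative to DMSO baseline.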

[18] = ATG_PBREM_CIS: Attagene CIS-FACTORIAL HepG2 Assay for human Phenobarbital-responsive Enhancer Module (PBREM) (AID 2282955); conditions: HepG2 PBREM cis-reporter, Attagene multiplexed transcription; actives raise or lower the signal
How it was run: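 Transfected liver-derived HepG2 cells exposed 24 h; PBREM reporter transcript quantified via RT-PCR and capillary electrophoresis, with activity in either direction referenced to DMSO.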

[19] = ATG_PPRE_CIS: Attagene CIS-FACTORIAL HepG2 Assay for human Peroxisome Proliferator-activated Response Element (PPRE) (AID 2282958); conditions: HepG2 PPRE cis-element reporter, Attagene transcription factor profiling; actives raise or lower the signal
How it was run: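 Measured endpoint: PPRE-controlled reporter mRNA, detected by RT-PCR and capillary electrophoresis fluorescence, from transiently transfected HepG2 cells 24 h after dosing. Curves fitted in both directions using DMSO baseline.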

Measured: AC50

COc1ccc(Cl)cc1C
not listed: [18] | [19]
inactive: all other assays above

CC(=O)Nc1ccc(CC(=O)O)cc1
not listed: [6] | [19]
inactive: all other assays above

CCCCOCCOCCSC#N
active: [10] 1.92 µM
not listed: [7]
inactive: all other assays above

CCCCCC=CCC(=O)OC
active: [10] 100 µM
not listed: [7] | [12] | [14] | [18] | [19]
inactive: all other assays above

CC1(C)[C@H]2CC[C@]1(C)[C@H](O)C2
active: [10] 68.7 µM
not listed: [6] | [19]
inactive: all other assays above

O=C(O)c1cn(-c2ccc(F)cc2)c2cc(N3CCNCC3)c(F)cc2c1=O
not listed: [10] | [18]
inactive: all other assays above

CC(c1cc2ccccc2s1)N(O)C(N)=O (stereo not given)
not listed: [11] | [18] | [19]
inactive: all other assays above

C=C[Si](OCC)(OCC)OCC
active: [10] 5.48 µM
not listed: [6] | [18]
inactive: all other assays above

COc1ccnc(CS(=O)c2nc3cc(OC(F)F)ccc3[nH]2)c1OC (stereo not given)
active: [10] 8.07 µM
not listed: [6] | [19]
inactive: all other assays above

O=C1CCCCCCCCCCCCCCO1
not listed: [18] | [19]
inactive: all other assays above

C=CC[N+](C)(C)CC=C
not listed: [6] | [7] | [18]
inactive: all other assays above

CC(=O)c1c(C)cc(C(C)(C)C)cc1C
active: [10] 27.1 µM
not listed: [1]
inactive: all other assays above

O=C(O)CCSCCC(=O)O
active: [10] 54.3 µM
not listed: [6] | [7] | [19]
inactive: all other assays above

Cc1cccc(Nc2ccccc2C(=O)O)c1C
active: [8] 76.9 µM | [10] 14.1 µM | [19] 18.2 µM | [17] 19.8 µM
not listed: [5] | [11] | [12] | [15]
inactive: all other assays above

CCOC(=S)SSC(=S)OCC
active: [7] 157 µM
not listed: [3]
inactive: all other assays above
